BL2 CD40 inh: inhibitors of CD40-induced NF-kB signaling, primary screen, BL2 cells, luciferase reporter, single point | CD40L-induced, 4 h | inhibition, % at 10 µM | hit rate 0.94% among 83,000;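 active = mean inhibition of at least 50% with a set share of replicates also reaching that level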
Large screens that a line does not name were inactive; ! = a repeat was not active; [ ] = remark or other dose. This is one part of a sample in which hits are shown more often than they occur.

CCN1C(=O)C(CC(=O)Nc2ccc(F)cc2)N(Cc2ccc3c(c2)OCO3)C1=S (centres undefined)	none
C[C@@H]1C[C@H](Nc2ccccc2)c2ccccc2N1C(=O)c1cccnc1	BL2 CD40 inh 19.6
C[C@H]1CN([C@@H](C)CO)C(=O)Cc2cc(NS(=O)(=O)c3cccs3)ccc2O[C@@H]1CN(C)Cc1ccc(Cl)c(Cl)c1	BL2 CD40 inh 57
COc1cccc(-c2ccc3c(c2)[C@H]2[C@H](CCN2C(=O)CN2CCOCC2)[C@H](CO)N3)c1	none
Cc1ccccc1-c1ccc(C2[C@@H]3CN(C(=O)Nc4cccc(F)c4)C[C@H]2N3)cc1 (some centres undefined)	BL2 CD40 inh 62[25 µM]
O=C(CCN1CCC(c2ccccc2)C1)c1ccccc1 (centres undefined)	none
CCCn1c(C)cc(C(=O)Cn2nnc3ccccc3c2=O)c1C	none
O=C1CCN(Cc2ccc(Cl)cc2Cl)C(=O)N1	none
O=C(CCNC(=O)c1ccccc1Cl)Nc1nc2ccccc2[nH]1	none
Cc1ccc(S(=O)(=O)N[C@H]2CC[C@H](CCNC(=O)C3CCCC3)O[C@H]2CO)cc1	none
CN(C)CC(=O)Nc1ccc2c(c1)[C@H]1C[C@@H](CC(=O)N3CCCCC3)O[C@H](CO)[C@H]1O2	none
CCOC(=O)c1c(C)[nH]c(C)c1C(=O)COC(=O)CNC(=O)C1CCCCC1	none
C[C@H](C(=O)N(C)C[C@@H]1OCc2ccccc2-c2ccccc2C(=O)N([C@H](C)CO)C[C@@H]1C)c1ccccc1	none
O=C(NC1CCCC1)[C@H]1[C@H](CO)[C@H]2Cn3c(cccc3=O)[C@H]2N1CC1CCOCC1	none
COc1cccc(NC(=O)N(C)C[C@H]2OCc3ccccc3-c3c(n(C)c4ccccc34)C(=O)N([C@@H](C)CO)C[C@@H]2C)c1	none
COc1ccc(C(=O)Nc2ccc(C(=O)OCC(=O)c3ccccc3)cc2)cc1	none
C[C@@H]1CN([C@H](C)CO)C(=O)c2cc(NC(=O)Nc3ccc4c(c3)OCO4)ccc2O[C@H]1CN(C)C	none
COc1cccc(CN2C[C@@H]3N[C@H](C2)C3c2ccc(-c3ccncc3)cc2)c1 (some centres undefined)	none
COc1ccccc1NC(=O)N1CC(=O)N2[C@@H](CO)[C@H](c3ccc(C#CC(C)C)cc3)[C@@H]2C1	none
Cc1ccc(S(=O)(=O)Nc2ccc3c(c2)C(=O)N([C@H](C)CO)C[C@@H](C)[C@H](CN(C)S(C)(=O)=O)OCCCC[C@@H](C)O3)cc1	none
COC(=O)c1ccc(CSCc2ccc(C(=O)OC)o2)o1	none
COc1ccc(CC2C(=O)NC(C)C(=O)N(C)C3Cc4ccc(cc4)Oc4cc(ccc4O)CC(C(=O)NC(C)C(=O)NC(C)C(=O)N2C)N(C)C3=O)cc1 (centres undefined)	BL2 CD40 inh 67
C[C@H](CO)N1C[C@H](C)[C@H](CN(C)Cc2cccc(F)c2)OCc2ccccc2-c2c(n(C)c3ccccc23)C1=O	none
O=C(c1ccc(-c2ccc([N+](=O)[O-])cc2)o1)N1CCCCCCC1	none
C[C@H]1CN([C@@H](C)CO)C(=O)c2c(c3ccccc3n2C)-c2ccccc2CO[C@H]1CN(C)Cc1ccc(C(F)(F)F)cc1	none
C[C@@H]1CCCCO[C@H](CN(C)Cc2ccc(Cl)c(Cl)c2)[C@@H](C)CN([C@@H](C)CO)C(=O)c2cc(NC(=O)Cc3ccccc3)ccc2O1	none
CC(=NNc1nc2ccccc2s1)c1ncccn1	none
C[C@H](CO)N1C[C@H](C)[C@@H](CN(C)Cc2cccc(F)c2)OCc2ccccc2-c2c(n(C)c3ccccc23)C1=O	none
O=C(Nc1ccccc1F)N[C@H]1CC[C@@H](CCNC(=O)C2CCCC2)O[C@H]1CO	none
C[C@@H]1CN([C@H](C)CO)C(=O)CCCn2cc(nn2)CO[C@H]1CN(C)C(=O)Nc1ccc(N2CCN(C)CC2)cc1	none
CC(C)Cc1ccc(C(C)CC2=CCC(CN(C)C)C2=O)cc1 (centres undefined)	BL2 CD40 inh 93.9
O=S(=O)(c1ccccc1)N1CC[C@@H]2[C@H](CO)Nc3ccc(-c4ccccc4F)cc3[C@@H]21	none
CC(=O)Oc1ccccc1C(=O)C=Cc1cccc([N+](=O)[O-])c1	BL2 CD40 inh 89
COC(=O)[C@H](C)NC(=O)Nc1ccc(S(N)(=O)=O)cc1	none
O=[N+]([O-])c1cccc(/C=C/c2ccccn2)c1	none
Cc1ccc(S(=O)(=O)Nc2ccc3c(c2)CC(=O)N([C@@H](C)CO)C[C@H](C)[C@@H](CN(C)S(C)(=O)=O)O3)cc1	none
COC(=O)c1ccc(CSc2nnc3c(Cl)cc(Cl)cn23)o1	BL2 CD40 inh 67
CN(C)c1ccc(NC(=O)c2cnsn2)cc1	BL2 CD40 inh 65
C[C@H](CO)N1C[C@H](C)[C@@H](CN(C)Cc2ccncc2)OCc2ccccc2-c2ccccc2C1=O	none
c1cc2c(cc1C1=NNC(=NC3CC3)SC1)OCCO2	BL2 CD40 inh 92
O=C(CCN1CCCCC1)c1ccc2c(c1)OCCO2	none
C[C@H]1CN([C@@H](C)CO)C(=O)CCCn2cc(nn2)CO[C@H]1CN(C)S(=O)(=O)c1ccc(-n2cccn2)cc1	none
Cc1c(C#N)c(N)nc(Cl)c1C#N	none
C[C@@H]1CN([C@H](C)CO)C(=O)CCCn2cc(nn2)CO[C@@H]1CN(C)S(=O)(=O)c1ccc2c(c1)OCCCO2	none
CO[C@@H]1CN(C)C(=O)c2ccc(NC(=O)C3CCC3)cc2OC[C@@H](C)N(Cc2ccc(F)cc2)C[C@H]1C	none
COc1ccc(CN(C)C[C@H]2Oc3ccc(NC(=O)Cc4cn(C)c5ccccc45)cc3CC(=O)N([C@@H](C)CO)C[C@@H]2C)cc1	none
C[C@@H]1CN([C@@H](C)CO)C(=O)c2ccccc2-c2ccccc2CO[C@@H]1CN(C)C(=O)Nc1ccc2c(c1)OCO2	none
O=C(NC(=O)c1ccccc1)Nc1ccccn1	BL2 CD40 inh 108
O=C(C[C@H]1C[C@H]2c3cc(NC(=O)Nc4ccc(C(F)(F)F)cc4)ccc3O[C@H]2[C@H](CO)O1)NCc1cc(F)ccc1F	none
O=C(NC1CCCCC1)N1CC(=O)N2[C@H](CO)[C@@H](c3ccc(-c4cccnc4)cc3)[C@H]2C1	none
Cc1csc(N=Nc2ccc(N(C)C)cc2)[n+]1[O-]	BL2 CD40 inh 80
O=c1[nH]c(=O)n(C2CC(O)C(CO)O2)cc1Br (centres undefined)	none
C[C@]12CCC3C(CC=C4C[C@@H](O)CC[C@@]43C)C1CCC2[C@]1(C)CCC(=O)O1 (some centres undefined)	none
CN1C[C@H]2[C@@H](c3ccccc31)[C@H](CO)N2C(=O)C1CCCC1	none
COc1ccc(NC(=O)N2C[C@@H]3N[C@H](C2)C3c2ccc(-c3cncnc3)cc2)cc1 (some centres undefined)	none
C=C(CC)C(=O)c1ccc(OCC(=O)O)c(Cl)c1Cl	BL2 CD40 inh 40.8
O=C(NC[C@@H]1[C@@H](c2ccccc2)[C@@H](CO)N1Cc1cccnc1)C1CCCC1	none
COC(=O)CCNS(=O)(=O)c1ccc2ccccc2c1	none
Cc1noc(C)c1NC(=O)Nc1ccc2c(c1)CC(=O)N([C@H](C)CO)C[C@@H](C)[C@@H](CN(C)S(=O)(=O)c1cccs1)O2	none
COc1ccccc1NC(=O)N(C)C[C@H]1OCc2ccccc2-c2c(n(C)c3ccccc23)C(=O)N([C@@H](C)CO)C[C@H]1C	none
CCNC[C@H]1[C@H](c2ccc(C3=CCCCC3)cc2)[C@@H](CO)N1C(=O)NC(C)C	none
Cc1ccc(-c2cc(C(=O)N3CCOCC3)c3ccccc3n2)o1	none

Screening results (PubChem BioAssay)
